Assay results reported in PubChem BioAssay (NCI).
This is part of a sample that, as a whole, favours compounds with a hit. Of some 83,000 tested, about 20% had one in any assay.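 Results are percent growth after 48 hours of single-concentration exposure. 100 means growth as in untreated cells, lower positive values show inhibition; negative values down to -100 show cell death.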 Unmarked numbers belong to inactive results. Calls of active or inactive are those of the source. How the source made its calls: active means growth percent below 10; inactive means the rest.

Key:
Assay in all cases: NCI-60 one-dose screen, 48 h (100 = growth as untreated, 0 = no growth, -100 = all killed)
Details in all cases: 10 µM unless noted
NCI-H23 lung = test system: NCI-H23 lung
NCI-H226 lung = test system: NCI-H226 lung
NCI-H322M lung = test system: NCI-H322M lung
NCI-H460 lung = test system: NCI-H460 lung
NCI-H522 lung = test system: NCI-H522 lung
A549/ATCC NSCLC = test system: A549/ATCC NSCLC
786-0 renal = test system: 786-0 renal
COLO 205 colon = test system: COLO 205 colon
DU-145 prostate = test system: DU-145 prostate
K-562 leukemia = test system: K-562 leukemia
MDA-MB-231 breast = test system: MDA-MB-231 breast
SF-268 CNS = test system: SF-268 CNS
SF-295 CNS = test system: SF-295 CNS
SF-539 CNS = test system: SF-539 CNS
UACC-257 melanoma = test system: UACC-257 melanoma
M14 melanoma = test system: M14 melanoma
HCT-15 colon = test system: HCT-15 colon
MALME-3M melanoma = test system: MALME-3M melanoma
RXF 393 renal = test system: RXF 393 renal

SMILES | growth (NCI-H23 lung) | growth (NCI-H226 lung) | growth (NCI-H322M lung) | growth (NCI-H460 lung) | growth (NCI-H522 lung) | growth (A549/ATCC NSCLC) | growth (786-0 renal) | growth (COLO 205 colon) | growth (DU-145 prostate) | growth (K-562 leukemia) | growth (MDA-MB-231 breast) | growth (SF-268 CNS) | growth (SF-295 CNS) | growth (SF-539 CNS) | growth (UACC-257 melanoma) | growth (M14 melanoma) | growth (HCT-15 colon) | growth (MALME-3M melanoma) | growth (RXF 393 renal)
O=C(/C(=C/c1ccc([N+](=O)[O-])cc1)c1ccccc1)c1ccccc1 | 67.1% | 56.6% | 74.3% | 65.6% | 31.4% | 48.7% | 65.3% | 87.6% | 23.4% | 3.83% (active) | 53.6% | 27.8% | 67.5% | 83% | 41.1% | 51.6% | 14.6% |  | 
CN(CC(=O)Nc1nc2ccccc2[nH]1)S(=O)(=O)c1ccc(Cl)cc1 | 126% | 81.7% | 98.3% | 45.3% | 80.6% | 111% | 91.9% | 95.6% | 89.9% | 95.7% | 99.6% | 67% | 38.4% | 88.5% |  | 95.7% | 90.8% | 100% | 122%
Cc1cc(C(C)(C)C)cc(C)c1CC1=NCCN1 | 99% | 89.2% | 102% | 118% | 106% | 104% | 96.9% | 92.6% | 107% | 90.4% | 109% | 100% | 96.3% |  | 106% | 107% | 102% | 99.2% | 107%
NC(N)=NC(N)=NCCCc1ccccc1 | 50.2% [100 µM] | 63.4% [100 µM] | 84.6% [100 µM] | 81.6% [100 µM] | 47.2% [100 µM] | 62.3% [100 µM] | 56.2% [100 µM] |  |  |  | 69% [100 µM] | 59.5% [100 µM] | 49.4% [100 µM] | 66.5% [100 µM] | 62.8% [100 µM] | 76.6% [100 µM] | 80.3% [100 µM] | 63.9% [100 µM] | 72.4% [100 µM]
CC(C)c1nc(N(C)S(C)(=O)=O)nc(-c2ccc(F)cc2)c1/C=C/[C@@H](O)C[C@@H](O)CC(=O)O | 109% | 105% | 93.9% | 118% | 69.9% | 97.9% | 106% | 105% | 103% | 130% | 63.7% | 77.5% | 100% | 97.6% | 103% | 104% | 95.2% | 104% | 105%
CC[N+](CC)(CCOCCOCC[N+](CC)(CC)Cc1ccc([N+](=O)[O-])cc1)Cc1ccc([N+](=O)[O-])cc1 | 99.2% | 91.7% | 117% | 96.8% | 93.4% |  | 109% | 106% | 119% | 98% | 91.3% | 98.6% | 103% | 105% | 90.9% |  | 105% | 105% | 110%
O=C(Nc1ccccc1Cl)c1cnc2ccc(C3CCNCC3)cn12 | 95% | 65% | 23.1% | 86.4% | 2.54% (active) | 66.7% | 52.8% |  | 56.7% |  | 61.3% | 60.7% | 70.7% | 47% | 82.5% | 72.7% | 46.6% | 96.2% | 36.5%
CCCCCCCCCCCCCCCCN=C(CC(=O)O)C(=O)O | 103% | 99.4% | 91.7% | 82.7% | 87.5% | 96.1% | 95.4% | 97.9% | 78.8% | 80.6% |  | 103% | 103% | 125% | 114% |  |  | 111% | 101%
C[n+]1c2ccccc2c(Nc2ccc(N3CCCCC3)cc2)c2[nH]c3ccccc3c21 | -76.3% (active) | -56.5% (active) | -95.2% (active) | -84.1% (active) | -96.5% (active) | -88% (active) | -98.5% (active) | -87% (active) | -95.7% (active) | -74% (active) | -91.1% (active) | -93.4% (active) | -85.7% (active) | -99.1% (active) | -98.7% (active) | -97.3% (active) | -78.8% (active) | -77.8% (active) | -96.5% (active)
Clc1ccc2nc(Cl)c3ccccc3c2c1 | 84.6% | 71.7% | 37.6% | -1.38% (active) | 75.7% | 28.7% | 46.8% | 78.3% | 62.9% | 88% | 74.9% | 76.3% |  | 63.8% | 93.1% | 99.9% | 91.4% | 67.2% | 59.6%
CCN(CC)c1ccc(CN(CC(=O)c2ccc(Cl)c(Cl)c2)Cc2ccccc2)cc1 | 97.6% | 90.9% | 110% | 101% | 106% | 107% |  | 104% | 104% | 103% | 99.9% | 102% | 107% | 108% | 112% | 103% | 99.8% | 108% | 89.9%
N#Cc1c(N)[nH]c(S)c1C#N | 105% | 97.5% | 108% | 107% | 97.4% | 90.9% | 107% | 120% | 112% | 100% | 99.3% | 108% | 87.7% | 97.9% | 99.9% | 100% | 100% | 107% | 113%
NS(=O)(=O)c1ccc(NC2=C(Cl)C(=O)c3ccccc3C2=O)cc1 | 80.9% | 61.9% | 113% | 116% | 70.1% | 112% | 104% | 95.2% | 142% | 18.6% | 79.7% | 118% | 111% | 89.6% | 92.5% | 99.9% | 46.5% | 135% | 
COc1cc(OC)c2cc(C(=O)O)c(=O)oc2c1 | 96.8% | 96.8% | 79.8% | 95.3% | 97.3% | 123% | 83.9% |  | 129% | 95.1% | 94.3% | 110% |  | 102% | 76% | 103% | 106% | 113% | 105%
O=C(Nc1ccc(Cl)cc1Cl)Nc1ccc(-c2cccnc2)cc1N1CCC(CO)CC1 | 29% | 55.4% | 61.5% |  | 53.4% | 27.2% | 52.3% | 16.1% | 54.2% | 17.7% | 13.6% | 48.4% | 81.6% | 30.9% | 47.8% | 36% | 26.8% | 41.3% | 49.5%
O=C(c1nn(-c2ccc(Cl)cc2)cc1O)n1nc(C(F)(F)F)cc1-c1ccccc1 | 32.8% | 52.7% | -1.34% (active) | 34.9% | 21.2% | 47.4% | 42.9% | 7.24% (active) | 49.2% | 18.6% | 54.6% | 42.3% | -0.429% (active) | 45.6% | 53.3% | 43.4% | 30.2% | 107% | 55.1%
